# In the supplement of paper PMC10981050:
# “And” between values parts separate entries of the source, which are not always exact repeats. Identical values can stand only once. Counter-ions that a name gives are not always drawn.
# Experiments:
# Experiment in all cases: cell viability relative to vehicle control; higher = less cytotoxic
# Conditions in all cases: 10 µM
# K562 = test system: K562
# In short: (§1)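 After removal of identity-inconsistent compounds, the Selleck bioactive, kinase and epigenetic probe libraries were screened on CRISPR-edited mutant clones and isogenic wild-type clones of four leukaemia lines. Plates were 384-well, each well holding 2000 cells in 50 µL medium and receiving a single 10 µM acoustically dispensed dose. CellTiter-Glo luminescence was read 48 h later, after the supernatant was taken off. Genedata Screener was used to express viability as percent of the on-plate vehicle control.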
# MARIMO = test system: MARIMO
# In short: as §1
# MOLM14 = test system: MOLM14
# In short: as §1
# OCI-AML2 = test system: OCI-AML2
# In short: as §1
SMILES,cell viability (K562; SRSF2 genotype: SRSF2 P95H/wt),cell viability (K562; SRSF2 genotype: SRSF2 wt/wt) [%],cell viability (MARIMO; SRSF2 genotype: SRSF2 P95H/wt) [%],cell viability (MARIMO; SRSF2 genotype: SRSF2 wt/wt) [%],cell viability (MOLM14; SRSF2 genotype: SRSF2 P95H/wt) [%],cell viability (MOLM14; SRSF2 genotype: SRSF2 wt/wt) [%],cell viability (OCI-AML2; SRSF2 genotype: P95H/wt) [%],cell viability (OCI-AML2; SRSF2 genotype: wt/wt) [%]
NS(=O)(=O)c1cc2c(cc1Cl)NC(C(Cl)Cl)NS2(=O)=O (stereo not given) [Trichlormethiazide (Achletin)],102% and 101%,102,108,99.7,94.7,106,112,110
CN1CCc2cc(Nc3ncc(C4CC4)c(NCCCNC(=O)C4CCC4)n3)ccc2C1,34.8% and 33.1%,55.2,3.21,1.31,0.63,0.39,1.22,4.15
CC(C)(C)c1cc(NC(=O)Nc2ccc(Oc3ccnc4[nH]c(=O)cnc34)cc2F)n(-c2ccccc2)n1,30% and 44%,25.7,14.6,9.05,7.07,2.65,6.64,15.8
NC1(Cc2ccc(Cl)cc2)CCN(c2ncnc3[nH]ccc23)CC1,55.4% and 60.1%,50.8,36.5,35.1,17.7,17,35.3,30.9
OCCOCCN1CCN(C(c2ccccc2)c2ccc(Cl)cc2)CC1 (stereo not given) [Hydroxyzine pamoate],88.7% and 98%,100,79.8,91.8,79.9,96.4,87.9,94.6
C=CC(=O)N1CC(N2CCN(C(=O)CNc3cc(C4(C)CC4)c(Cl)cc3O)CC2)C1,93.9% and 95.2%,97.3,88.9,102,86.1,104,112,108
O=c1cc(N2CCOCC2)oc2c1ccc1ccccc12,96.7% and 102%,99.6,93.3,102,89.2,96.7,87.6,96.7
CNCc1ccc(-c2[nH]c3cc(F)cc4c3c2CCNC4=O)cc1,94% and 103%,97.8,84.7,86.7,50,29.4,44.2,55.8
O=C(CCCCc1ccc2c(c1)OCO2)N1CCCCC1 [Tetrahydropiperine],91.7% and 93.2%,97.2,88.6,102,89.8,93.9,85,88.3
COc1cc(O)cc2c1C(=O)C[C@@H](c1ccccc1)O2 [Alpinetin],107% and 103%,96.5,101,109,109,110,102,106
CNCC[C@@H](Oc1ccccc1C)c1ccccc1 [Atomoxetine HCl],111% and 112%,108,100,94.9,101,106,115,94.6
Cc1ccc(C(=O)Cn2c3c(sc2=N)CCCC3)cc1,88.9% and 94.2%,91.3,81.4,93.8,84,96.9,83.9,92.3
C[n+]1c2ccccc2nc2ccccc21 [Phenazine methosulfate],6.28% and 2.85%,13.5,4.9,8.06,2.87,1.78,2.71,4.56
NCCOc1ccc(Cl)cc1C(=O)Nc1ccc([N+](=O)[O-])cc1Cl,29.7% and 24.1%,23.4,35.4,37.5,21.3,14.6,4.88,14.7
Cc1ccc(C(C)C)c(O)c1 [Thymol],96.2% and 91.7%,99,97.9,102,97.1,105,98.3,101
CC[C@H]1OC(=O)C[C@@H](O)[C@H](C)[C@@H](O[C@@H]2O[C@H](C)[C@@H](O)[C@H](N(C)C)[C@H]2O)[C@@H](CCN2C[C@H](C)C[C@H](C)C2)C[C@@H](C)C(=O)/C=C/C(C)=C/[C@@H]1CO[C@@H]1O[C@H](C)[C@@H](O)[C@@H](OC)[C@H]1OC [Tilmicosin],96.5% and 94.4%,99.4,95.6,106,98.5,103,93.3,105
CO/N=C(\C(=O)N[C@@H]1C(=O)N2C(C(=O)OC(C)OC(C)=O)=C(COC(N)=O)CS[C@H]12)c1ccco1 (stereo not given in full) [Cefuroxime axetil],103% and 102%,96.2,99.6,104,101,107,111,105
CC[C@@H]1/C=C(\C)C[C@H](C)C[C@H](OC)[C@H]2O[C@@](O)(C(=O)C(=O)N3CCCC[C@H]3C(=O)O[C@H](/C(C)=C/[C@@H]3CC[C@H](Cl)[C@H](OC)C3)[C@H](C)[C@@H](O)CC1=O)[C@H](C)C[C@@H]2OC [Pimecrolimus],66% and 70.4%,64.5,80.5,70.7,65.7,67.3,58.1,57.8
CN1CCN(S(=O)(=O)c2ccc(-c3cnc(N)c(C(=O)Nc4cccnc4)n3)cc2)CC1,72.1% and 61.7%,73.6,76.7,114,40.6,42.1,30,63.3
O=S(=O)(NCCNCC=Cc1ccc(Br)cc1)c1cccc2cnccc12,77.6% and 78%,75.8,61.2,69.1,43.2,50,38.7,43.2
